# Source: PubChem
# Pf growth 96h – Primary qHTS for delayed death inhibitors of the malarial parasite plastid, 96 hour incubation; P. falciparum luciferase reporter growth, 96 h; 320,000 tested, 6.9% active; Potency, µM (highest dose often 28.7 µM), without a hit: at the highest dose activity change, negative = inhibition, most hits filed as inhibitors; AID 504834, 2011; further: potency means the concentration at half of the fitted maximal effect; on the % scale 0 is the no-effect control and ±100 the full control effect
#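 Infected RBCs, 2% Hct / 0.05% parasitemia final; luciferase-reporter P. falciparum; cpd 96 h, 37 C, 5% CO2; luciferase detection reagent; luminescence.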
# Cycloheximide cs – Cycloheximide Counterscreen for Small Molecule Inhibitors of Shiga Toxin; cell reporter, cycloheximide protein synthesis inhibition counterscreen; max response, %; 300,000 tested, 12% active; AID 2314, 2010; in the data active means max response mostly above about 13%, no sharp cut-off; inactive means mostly below about 14%; further: read at 38.3 µM for the half of the compounds with a filed dose; 0% is about no effect
# Pf growth 48h – Primary qHTS for delayed death inhibitors of the malarial parasite plastid, 48 hour incubation | P. falciparum luciferase growth in erythrocytes, 48 h | Potency, µM (titrated, usually from 28.7 µM), without a hit: at the highest dose activity change, negative = inhibition, most hits filed as inhibitors | 310,000 tested, 5.9% active; further: potency means the concentration at half of the fitted maximal effect; on the % scale 0 is the no-effect control and ±100 the full control effect
#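 Luminescence readout; reporter = integrated firefly luciferase in P. falciparum. RBC culture at 2% hematocrit, 0.1% parasitemia final, 37 C/5% CO2; decreased signal taken as growth inhibition.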
# Shiga inhibitor – A qHTS for Small Molecule Inhibitors of Shiga Toxin | Vero cells, Shiga toxin protein synthesis inhibition reporter | inhibition, % at 38.7 µM | 290,000 tested, 9.2% active | AID 2315, 2010; in the data active means inhibition mostly above about 28%, no sharp cut-off; inactive means mostly below about 43%; further: 0% is about no effect
# HCMV inh – qHTS Assay for inhibitors of the human cytomegalovirus (HCMV). HFF cells, HCMV-luciferase reporter, 72 h; active compounds read low. activity change, negative = inhibition, % at 57.5 µM. 410,000 tested, 4.5% active. AID 1259415, 2018; in the data active means activity change below about -60%; inconclusive means no clear call, values can overlap the other calls; inactive means above about -39%; further: on the % scale 0 is the no-effect control and ±100 the full control effect
#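 Cell-based, HFFs, 1000 cells/well, 16 h 37C; cpds in DMSO + HCMV-luc, MOI 1 PFU/cell; 72 h 37C; OneGlo luminescence after 5 min RT; norm. to buffer vs Salinomycin 10uM.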
# Starred values were filed as active, the others as inactive; u = inconclusive; x = not tested or not shown; + = active, no number. Sampled rows, rich in hits. Any-hit rate of the full collection: about 20%. Unless noted, the call rests on the fitted dose curve; in most records, active means well fitted inhibition curve with a large enough effect; inconclusive means small, poorly fitted or top-dose-only effect, or another doubt; inactive means no such curve, though single readings can be large or run the other way.
SMILES,Pf growth 96h,Cycloheximide cs,Pf growth 48h,Shiga inhibitor,HCMV inh
COC(=O)c1c(NC(C)=O)sc2c1CCCCC2,0.7%,0.1,18.1%,11.2,-6.7
O=C(c1ccc(Cl)cc1)C1CCCN(Cc2cccc3cnccc23)C1 (stereo unspecified),u,-3.1,u,-5.7,-61.9*
Cc1nn(C)c(C)c1CNC(=O)c1nn2c(c1Cl)NC(c1cccs1)CC2C(F)(F)F (stereo unspecified),-13.2%,-1.3,u,-9.3,-85.6*
Cc1nc(C)c(-c2ccc(SCC(=O)Nc3ccccc3)nn2)s1,u,2.8,-4.2%,-8.7,u
CCCOc1ccc2c(CC)cc(=O)oc2c1C,10.3%,11.1*,57.4%,30.7,-2.6
O=C(Nc1ncc(Cc2cccc(Cl)c2)s1)C1=NCCN1,u,10.7,u,-22.2,21.6
O=[N+]([O-])c1ccc(S(=O)Cc2ccccc2)c([N+](=O)[O-])c1 (stereo unspecified),x,x,x,x,-96.9*
Cn1c(=O)n(C)c2cc(NS(=O)(=O)c3ccc(Cl)s3)ccc21,-0.7%,7.2,-4.7%,13.4,256.3
Cc1cc(C)nc(N2CCC(CNC(=O)CCc3ccccc3)CC2)n1,10.4µM*,5.0,u,10.0,31.2
S=C(Nc1cccc2ccccc12)N1CCN(c2ncccn2)CC1,u,24.3*,58.0%,43.9,33.4
COc1ccc(C)cc1NC(=O)C(=O)c1cn(CC(=O)N2CCCC2)c2ccccc12,8.28µM*,0.9,u,14.4,u
O=C(N/N=C\c1cn[nH]c1-c1ccccc1)c1cccs1,25.8%,39.8*,24.6%,+,3.9
CCN(CC)c1nc(C)nc2c1cnn2CCc1ccccc1,x,49.2*,14.4%,172.7*,11.7
CC(C)CCN(Cc1ccco1)C(=O)c1cc2c(Cl)nc3ccccc3c2s1,x,x,x,x,-13.7
CN(C)c1ccc(-c2nc(-c3ccco3)no2)cc1[N+](=O)[O-],x,x,x,x,19.2
COc1ccc(-c2nnc(SCC(=O)Nc3ccc(C)c(C)c3)s2)cc1,x,x,x,x,-6.3
O=S(=O)(NCCc1ccccc1)c1ccc(Br)s1,47.2%,-1.5,111.9%,18.6,-3.0
COC(=O)CNC(=O)C1CCN(S(=O)(=O)c2cccc3nsnc23)CC1,13.1µM*,2.1,16.6%,2.7,-34.2
COc1cccc(N2C(=NC(=O)C3CCCCC3)SC3CS(=O)(=O)CC32)c1 (stereo unspecified),33.9%,-0.9,11.2%,-4.8,u
O=C(NCc1ccco1)/C(=C/c1cccnc1)NC(=O)c1ccco1,0.0%,1.1,14.3%,-5.2,2.6
CC(=O)c1ccc(COC(=O)c2cc3ccccc3oc2=O)cc1,13.1µM*,24.9*,5.9%,22.3,6.7
c1ccc(CNc2nc(-c3ccccn3)nc3ccccc23)cc1,0.657µM*,-2.5,1.47µM*,-9.2,-97.1*
COc1ccc(C(=O)Oc2cccc(/C=N/NC(N)=S)c2)cc1,-1.5%,16.0*,37.3%,51.0*,-34.1
O=S(=O)(c1cccs1)N1CCN(Cc2nc3ccccc3s2)CC1,u,38.1*,u,48.6*,120.9
N#Cc1c(NC(=O)CSc2ncc(-c3ccccc3)n2CC2CCCO2)sc2c1CCCC2 (stereo unspecified),0.8%,-1.5,u,-18.7,-61.8*
SMILES,Pf growth 96h,Cycloheximide cs,Pf growth 48h,Shiga inhibitor,HCMV inh
CC1CN(c2nc3ccccc3nc2C(C#N)C(=O)NC2CCCCC2)CC(C)O1 (stereo unspecified),u,18.7*,-15.5%,19.2,x
O=C(N/N=C\c1cn[nH]c1-c1ccccc1)c1cccnc1,x,2.1,5.9%,-7.0,33.8
O=Cc1cn(-c2ccccc2)nc1-c1ccc2c(c1)OCCO2,u,56.8*,393.5%,99.5*,67.4
Cc1cccc(-c2nc3c(c(SCC(=O)N4CCOCC4)n2)COC(C)(C)C3)c1,11.7µM*,-3.9,u,-1.2,0.0
COC(=O)c1ccc(NC(=O)C2CC3CCC2C3)cc1 (stereo unspecified),x,x,x,x,-39.0
O=C(NCc1ccccc1)C(c1ccncc1)N(C(=O)c1csnn1)C1CC1 (stereo unspecified),7.6%,-4.8,17.6%,-7.5,17.5
O=C(NNC(=O)c1nn(-c2ccc(F)cc2)ccc1=O)c1ccccc1Cl,86.1%,-1.9,51.8%,-4.2,-4.0
CCn1c(NCc2c[nH]c3ccccc23)nc2ccccc21,x,x,x,x,44.3
Cc1nc2ccn(Cc3ccco3)c(=O)c2cc1C(=O)NCc1ccccc1F,x,x,x,x,-64.5*
COc1ccc(C(=O)CCNc2ccc(F)cc2)cc1,39.6%,28.5*,25.1%,82.1*,25.2
O=C(c1ccc2c(=O)n(-c3ccccc3)c(=O)[nH]c2c1)N1CCN(c2ccc(F)cc2)CC1,37.7%,-2.3,-16.4%,-5.7,-37.5
O=C(CN1C(=O)NC2(CCCCCC2)C1=O)c1ccc(Cl)cc1,8.4%,x,u,x,2.2
O=C(Cn1c(=O)n(Cc2ccccc2)c(=O)c2sc3ccccc3c21)Nc1ccc(F)cc1,x,x,x,x,4.5
c1cncc(-c2nc(NCC3COc4ccccc4O3)c3ccccc3n2)c1 (stereo unspecified),8.28µM*,-4.1,x,-8.3,-16.7
O=c1c(Cl)c(N2CCOCC2)cnn1-c1nc2ccccc2[nH]1,309.6%,24.2*,234.1%,73.4*,49.3
COC(=O)C1CSC(C(=O)OC)N1C(=O)CN1CCN(c2ccc(OC)cc2)CC1 (stereo unspecified),75.9%,10.3,6.3%,-0.8,7.1
Cc1ccccc1C(=O)NCc1ccc2c(c1)CCN2C(=O)c1ccccc1,x,x,x,x,-30.8
O=c1c2cc(Br)ccc2nc(-c2cccc(C(F)(F)F)c2)n1O,u,-3.2,u,-13.3,-33.1
CCOc1ccccc1NC(=O)n1ncc2c(C)cccc21,2.5%,4.5,19.2%,11.1,36.4
CCOCCc1nnc(NC(=O)C(=O)c2cc(C)n(-c3ccc(C)cc3C)c2C)s1,x,x,x,x,-10.9
CCN(CC)C(=O)CSc1nc(-c2ccc(C)cc2)nc2c1COC(C)(C)C2,u,19.8*,x,14.7,u
CC/C=C/C(=O)N1CC2(CC(c3cccc(NC(=O)COc4ccc(Cl)cc4)c3)=NO2)C[C@H]1C(N)=O (stereo partly specified),4.65µM*,8.3,10.4µM*,9.0,6.2
CCN1CCN(c2ncnc3c2sc2nc(N4CCOCC4)c4c(c23)CCC4)CC1,51.7%,-4.8,-3.6%,22.1,30.2
COc1ccc(C)cc1NC(=O)C1CCC(CNS(=O)(=O)c2ccc3c(c2)CCCC(=O)N3)CC1 (stereo unspecified),x,x,x,x,39.0
COc1ccc(C#Cc2ccc3c(=O)c4ccccc4n(C)c3c2)cc1,8.28µM*,4.3,-41.3%,17.2,x
CC(=O)Nc1ccc(S(=O)(=O)NC2(C(F)(F)F)C(=O)Nc3c2c(=O)[nH]c(=O)n3-c2cccc(Cl)c2)cc1 (stereo unspecified),x,x,x,x,-4.8
CCOC(=O)c1cnc2c(OC)cccc2c1N1CCN(c2ccccc2OC)CC1,12.0%,1.1,7.38µM*,-23.5,46.1
COCCCNC(=O)Cn1nnc(-c2ccc(NC(=O)c3ccccc3F)cc2)n1,-17.6%,26.0*,77.9%,47.9*,61.6
COCCN(C(=O)COC(=O)/C=C/c1ccc(Cl)c(Cl)c1)c1c(N)n(Cc2ccccc2)c(=O)[nH]c1=O,x,x,x,x,11.2
O=C(COC(=O)/C=C/c1ccc(Cl)cc1)Nc1ccc2[nH]c(=O)[nH]c2c1,43.8%,x,44.1%,x,-19.1
